Test results published in PubChem BioAssay (NCATS).
“And” between values parts separate entries of the source, which are not always exact repeats. Equal entries are not always repeated. Records with an inconclusive call do not appear. Entries that show only a call come without a potency. Some structures have more than one record in an assay (separate samples or runs), and their calls can disagree. The source made the active and inactive calls. The call rests on the fitted dose curve; in most records, active means well fitted curve in the direction sought with a large enough effect; inconclusive means small, poorly fitted or top-dose-only effect, or another doubt; inactive means no such curve, though single readings can be large; an effect the other way counts as inactive or inconclusive.

Legend:
[1] = P-glycoprotein substrates identified in KB-3-1 adenocarcinoma cell line, qHTS therapeutic library screen (AID 1346986); conditions: KB-3-1 parental cells viability, CellTiter-Glo, 72 h; series mostly up to 44.5 µM; further: nearly all actives have a fitted effect of over 60% in size;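 further: potency is for cytotoxicity meaning loss of cell viability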
How it was run: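 KB-3-1 parental and colchicine-selected P-gp-overexpressing KB-8-5-11 cells (colchicine omitted during assay), 500 cells/well, dosed in dose-response for 72 h at 37 °C; CellTiter-Glo luminescence. Cytotoxic: curve class -1.1 to -2.4, max response >50%, AC50 < 10 uM.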

[2] = P-glycoprotein substrates identified in KB-8-5-11 adenocarcinoma cell line, qHTS therapeutic library screen (AID 1346987); conditions: KB-8-5-11 (P-gp overexpressing) viability, CellTiter-Glo, 72 h; series mostly up to 44.5 µM; further: nearly all actives have a fitted effect of over 65% in size
How it was run: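 KB-8-5-11, a colchicine-selected P-gp-overexpressing KB-3-1 subline, was grown without colchicine for the assay. Cells were seeded at 500 cells/well, dosed in concentration-response and incubated 72 h at 37 degree C, 5% CO2. Viability was read by CellTiter-Glo luminescence.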
Potency means the concentration at half of the fitted maximal effect.

## CCC(=O)OCC(=O)[C@@]1(OC(=O)CC)[C@@H](C)C[C@H]2[C@@H]3CCC4=CC(=O)C=C[C@]4(C)[C@@]3(F)[C@@H](O)C[C@@]21C
[1]
  Potency: inactive
[2]
  Potency: inactive

## CC1=C2CC(C)(C)CC2C(O)C2=C(C1)C(=O)OC2O (stereo not given)
[1]
  Potency: inactive
[2]
  Potency: inactive

## COc1cc(C(=O)OCC2=CCC3C(C(=O)O)=COC(O[C@@H]4O[C@H](CO)[C@@H](O)[C@H](O)[C@H]4O)C23)ccc1O (stereo not given in full)
[1]
  Potency: inactive
[2]
  Potency: inactive

## COC(=O)C1=CO[C@@H](O[C@@H]2O[C@H](CO)[C@@H](O)[C@H](O)[C@H]2O)/C(=C\CO)[C@@H]1CC(=O)OCCc1ccc(O)cc1
[1]
  Potency: inactive
[2]
  Potency: inactive

## CC(CC(C)O[C@@H]1O[C@H](CO)[C@@H](O)[C@H](O)[C@H]1O)OC(=O)/C=C/c1ccc(O)cc1 (stereo not given in full)
[1]
  Potency: inactive
[2]
  Potency: inactive

## CC1(C)CC2C(O)C3=C(CC(C)(O)C2C1)C(=O)OC3 (stereo not given)
[1]
  Potency: inactive
[2]
  Potency: inactive

## C[C@@H]1O[C@@H](O[C@H]2[C@H](O[C@H]3[C@H](O[C@H]4CC[C@@]5(C)C(CC[C@]6(C)C5CC=C5[C@@H]7CC(C)(C)C[C@@H](O)[C@]7(C)CC[C@]56C)[C@@]4(C)CO)O[C@H](C(=O)O)[C@@H](O)[C@@H]3O)O[C@H](CO)[C@H](O)[C@@H]2O)[C@H](O)[C@H](O)[C@H]1O (stereo not given in full)
[1]
  outcome: inactive [at 9.29 µM]
[2]
  outcome: inactive [at 9.29 µM]

## COc1ccc(O[C@@H]2O[C@H](CO)[C@@H](O)[C@H](O)[C@H]2O)cc1OC
[1]
  Potency: inactive
[2]
  Potency: inactive

## CC1(C)C2CC[C@]3(C)C(C(=O)C=C4[C@H]5C[C@@](C)(C(=O)O)CC[C@]5(C)CC[C@]43C)[C@@]2(C)CC[C@@H]1O (stereo not given in full)
[1]
  Potency: inactive
[2]
  Potency: inactive

## COC(=O)c1cc(OC)cc(OC)c1C(=O)c1c(OC)cc2c(c1O)C1CCC(O)C(C)(O2)O1 (stereo not given)
[1]
  Potency: inactive
[2]
  Potency: inactive

## C=C1C(=O)OC2CC(COC(=O)C(C)C)=C(C(C)CCCOC(C)=O)[C@@H](OC(C)=O)C12 (stereo not given in full)
[1]
  Potency: inactive
[2]
  Potency: inactive

## COC(=O)C1=CO[C@@H](O[C@@H]2O[C@H](CO)[C@@H](O)[C@H](O)[C@H]2O)[C@@H]2[C@@H](C)[C@@H](O)C(O)[C@H]12 (stereo not given in full)
[1]
  Potency: inactive
[2]
  Potency: inactive

## COC(=O)c1c(CC=C(C)C)c(OC2OC(CO)C(O)C(O)C2O)c2ccccc2c1OC1OC(CO)C(O)C(O)C1O (stereo not given)
[1]
  Potency: inactive
[2]
  Potency: inactive

## CC1=C(CO)C2(C)CCCC(C)(C)C2C(O)C1O (stereo not given)
[1]
  Potency: inactive
[2]
  Potency: inactive

## CC(=C\C(C)O)/C=C(\C)C(=O)CC1CC(CC(N)=O)CC(=O)O1 (stereo not given)
[1]
  Potency: inactive
[2]
  Potency: inactive

## C=Cc1cc2oc(-c3ccc(O)c(F)c3)nc2cc1O
[1]
  Potency: inactive
[2]
  Potency: inactive

## CCC(C)C(=O)O[C@H]1C[C@](C)(O)[C@]23OC(C)(C)[C@H](C[C@H](OC(=O)c4ccccc4)[C@]2(COC(C)=O)[C@H]1OC(=O)C(C)CC)[C@H]3OC(C)=O (stereo not given in full)
[1]
  Potency: inactive
[2]
  Potency: inactive

## C[C@@H](CC[C@@H]1[C@@]2(C)CCCC(C)(C)C2CC[C@@]1(C)O)CC(=O)O (stereo not given in full)
[1]
  Potency: inactive
[2]
  Potency: inactive

## COC(=O)C1=COC(O[C@@H]2O[C@H](COC(=O)/C=C/c3ccc(O)cc3)[C@@H](O)[C@H](O)[C@H]2O)C2C(CO)=CCC12 (stereo not given in full)
[1]
  Potency: inactive
[2]
  Potency: inactive

## CC(=O)/C=C/C1(O)C(C)(C)CC(O)CC1(C)O (stereo not given)
[1]
  Potency: inactive
[2]
  Potency: inactive

## CCC/C=C/C=C/C1CC(O)C(O)C(=O)C1CO (stereo not given)
[1]
  Potency: inactive
[2]
  Potency: inactive

## CC(=O)c1ccc(O[C@@H]2OC[C@@H](O)[C@H](O)[C@H]2O[C@]2(CO)O[C@H](CO)[C@@H](O)[C@@H]2O)c(O)c1
[1]
  Potency: inactive
[2]
  Potency: inactive

## C[C@@H]1O[C@@H](O[C@@H]2[C@@H](O)[C@H](O[C@@H]3[C@@H](O)[C@@H](O)[C@H](O[C@H]4[C@H](OC(=O)[C@]56CCC(C)(C)C[C@H]5C5=CCC7[C@@]8(C)C[C@H](O)[C@H](O[C@@H]9O[C@H](C(=O)O)[C@@H](O)[C@H](O)[C@H]9O)[C@@](C)(CO)C8[C@H](O)C[C@@]7(C)[C@]5(C)C[C@H]6O)O[C@@H](CO)[C@@H]4O)O[C@H]3C)OC[C@H]2O)[C@H](O)[C@H](O)[C@H]1O (stereo not given in full)
[1]
  outcome: inactive [at 9.29 µM]
[2]
  activity change, negative = cytotoxicity: 8.82% [at 9.29 µM] (inactive)

## Cc1c(F)cc(C(=O)NC2CC2)cc1-c1ccc(C(=O)NCC(C)(C)C)cn1
[1]
  Potency: 920 nM (active)
[2]
  Potency: inactive and 1.03 µM (active)

## CC1=C(C(=O)OC2OC(COC3OC(CO)C(O)C(O)C3O)C(O)C(O)C2O)C(C)(C)CCC1 (stereo not given)
[1]
  Potency: inactive
[2]
  Potency: inactive
